# Reference: PubChem BioAssay (NCI)
# About 83,000 compounds went through this panel and 20% of them were active in at least one assay; those are over-represented in the sample as a whole.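 Cell lines were cultured in 96-well plates, exposed to a single compound concentration, and assessed for percent growth 48 hours later.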 Unmarked numbers belong to inactive results. Activity calls are given as the source filed them. Rule for the calls: active = growth percent below 10; inactive = the rest.
# What was measured:
# Assay in all cases: NCI-60 one-dose screen, 48 h (100 = growth as untreated, 0 = no growth, -100 = all killed)
# Details in all cases: 10 µM unless noted
# [1] = system: SK-MEL-2 melanoma
# [2] = system: EKVX NSCLC
# [3] = system: SN12C renal
# [4] = system: UO-31 renal
# [5] = system: TK-10 renal
# [6] = system: ACHN renal
# [7] = system: CAKI-1 renal
# [8] = system: A498 renal
# [9] = system: CCRF-CEM leukemia
# [10] = system: MOLT-4 leukemia
# [11] = system: SR leukemia
# [12] = system: RPMI-8226 leukemia
# [13] = system: OVCAR-8 ovarian
# [14] = system: OVCAR-5 ovarian
# [15] = system: OVCAR-4 ovarian
# [16] = system: SK-OV-3 ovarian
# [17] = system: IGROV1 ovarian
# [18] = system: OVCAR-3 ovarian
# [19] = system: HS 578T breast
# [20] = system: NCI/ADR-RES ovarian
SMILES,growth [1],growth [2],growth [3],growth [4],growth [5],growth [6],growth [7],growth [8],growth [9],growth [10],growth [11],growth [12],growth [13],growth [14],growth [15],growth [16],growth [17],growth [18],growth [19],growth [20]
Nc1cccc(-c2nc3sccn3c2-c2ccnc(NCCCNS(=O)(=O)c3cccc4ccccc34)n2)c1,36.3%,56.7%,39.3%,21.5%,76.5%,31.6%,34.9%,29.8%,16.1%,10.3%,38.7%,8.33% (active),23.5%,92.1%,24.6%,63.1%,36.7%,37.6%,44.7%,38.3%
O=[N+]([O-])c1ccc(OCCCOc2ccccc2)cc1,102%,96.8%,104%,87.2%,97.5%,106%,93.9%,102%,105%,94.6%,92.3%,97.7%,105%,107%,100%,105%,94.5%,99.3%,–,99.8%
COc1cc2c(=O)n(C3CCCCCC3)c3c4cc[nH]c4ncc3c2cc1OC,90.3%,91.8%,55.6%,81.2%,96.3%,70.5%,73.7%,24.6%,51.1%,40.9%,16.3%,66.4%,83.4%,76.2%,93.4%,82.3%,57.3%,89.1%,42.4%,89.1%
Brc1cccc(-c2cc(-c3ccc4c(c3)OCCCO4)[nH]n2)c1,46.1% [25 µM],54.7% [25 µM],62.7% [25 µM],60.1% [25 µM],71.1% [25 µM],75.8% [25 µM],39.6% [25 µM],70% [25 µM],57.5% [25 µM],56.8% [25 µM],41.7% [25 µM],57.2% [25 µM],69.3% [25 µM],63% [25 µM],68.1% [25 µM],53.1% [25 µM],46.8% [25 µM],48.7% [25 µM],71.1% [25 µM],22.1% [25 µM]
OB(O)c1cccc(-c2nc3ccc4[nH]ncc4c3c3c2CCCC3)c1F,57.1%,50.2%,47.7%,27%,18.3%,32.2%,-24.3% (active),12.7%,29.7%,52%,48.7%,50.7%,52.8%,75.1%,76.4%,-10.7% (active),41.1%,62.5%,24.9%,53.7%
C=C[C@@H]1C[C@H](O)Cc2cc(F)ccc2N1,123%,89.3%,101%,103%,97.7%,104%,92.3%,93.8%,-66% (active),-34.3% (active),73.6%,73.2%,102%,95.7%,101%,104%,131%,102%,–,105%
NC1=C(/C(N)=N/O)C(c2ccccc2)c2ccc3ccccc3c2O1 (configuration not stated),44.7%,29.1%,24.2%,38.6%,74.4%,28.2%,26%,-8.95% (active),14.4%,27.2%,34.9%,19.1%,17.2%,29.6%,47.5%,55.2%,29%,-3.21% (active),13.4%,-1.33% (active)
CN1CCN(Cc2ccc(NC(=O)c3cncc(C#Cc4cnc(N)c5cnccc45)c3)cc2C(F)(F)F)CC1,-65.4% (active),2.4% (active),5.24% (active),-21.1% (active),12.8%,-9.19% (active),-18.9% (active),-54.8% (active),13%,16.8%,11%,-16.7% (active),23.8%,2.45% (active),11.9%,-26.8% (active),-8.29% (active),35.7%,-18% (active),65.9%
COc1ccc(C2C(C#N)=C(N)Oc3c2ccc2ccccc32)cc1 (configuration not stated),24.8%,73.8%,51.5%,38.8%,81%,52.5%,30.8%,0% (active),24.2%,31.7%,37.4%,44.3%,56.5%,73.3%,62.3%,57.8%,41%,15.4%,47.1%,5.02% (active)
COc1cc(/C=C/C(=O)c2ccc(Nc3ncnc4cc(OC)c(OC)cc34)cc2)cc(OC)c1,105%,101%,91.1%,94.4%,104%,102%,97.6%,95.8%,63.2%,53.8%,30.6%,-2.38% (active),95.3%,112%,107%,116%,99.5%,104%,97.3%,97.3%
Cn1ccc(Nc2nccc(Oc3ccc(C(=O)Nc4cccc(F)c4)c(Cl)c3)n2)c1,58%,47.1%,73.4%,62.6%,54.4%,44.7%,69.6%,46.9%,58.4%,83.3%,98.3%,107%,88.2%,87.9%,67%,15.9%,62.4%,55.6%,96.9%,96.6%
Nc1nc(=O)c2ccccc2s1,104%,111%,98.9%,78.3%,114%,99.4%,101%,131%,92.2%,103%,109%,94.8%,121%,99.6%,125%,104%,122%,131%,112%,113%
COc1cc(-c2nn(C(=O)NS(=O)(=O)c3ccccc3)cc2-c2ccncc2)ccc1Cl,94.8%,56.1%,82.4%,69.7%,83%,80.3%,84.8%,60.3%,92.8%,83.9%,89.1%,74.2%,20.4%,99.9%,–,82.1%,78.6%,106%,–,82.3%
Cc1cc(C2(c3cc(C)c(O)cc3C)OS(=O)(=O)c3ccccc32)c(C)cc1O,111%,105%,96.7%,69.4%,88.5%,105%,95.7%,93.9%,93.7%,96.3%,95.3%,92.4%,103%,111%,–,101%,107%,107%,96.3%,110%
CC1CN(c2oc(-c3ccccc3)nc2C#N)CC(C)O1 (configuration not stated),102%,92.6%,97.9%,95.2%,116%,103%,87%,93.8%,104%,103%,102%,104%,102%,102%,–,–,97.7%,116%,102%,107%
NC1N=C(SCC(=O)N2CCN(c3cc4c(cc3F)c(=O)c(C(=O)O)cn4C3CC3)CC2)NC(=O)/C1=C/c1ccc(Cl)cc1 (configuration not stated),108%,92.8%,99.4%,79%,107%,102%,91.2%,106%,107%,109%,110%,101%,102%,104%,–,114%,104%,109%,106%,105%
